Among all 77,000 compounds or so, about 4,600 (6%) were called active. Another 1% or so got no clear call; they are omitted.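 The calls were made as follows: active = mean inhibition above about 93%, with at least 55% of replicates each passing it (limit read from the data, passing the limit was not always enough); inconclusive = only one of those two conditions holds; inactive = neither condition holds.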 For the sample, actives were picked, then their nearest neighbours and some compounds at random.
experiment: growth inhibition of T. cruzi in host fibroblasts – cell-based, beta-gal Tulahuen parasites, NIH3T3 host, luminescence, primary screen (AID 624255); conditions: T. cruzi beta-gal in NIH3T3, GalScreen luminescence, 90 h; at 8.34 µM; active compounds read high

Structure (SMILES)	inhibition
C/C=C/c1ccc([C@@H]2[C@@H](CO)N(C(C)=O)[C@H]2CN(C)C(=O)CN(C)C)cc1	-6.45% (inactive)
Cc1noc(C)c1NC(=O)Nc1ccc2c(c1)C(=O)N([C@H](C)CO)C[C@@H](C)[C@@H](CN(C)S(=O)(=O)c1ccc(Cl)cc1)OCCCC[C@H](C)O2	55.2% (inactive)
CO[C@@H]1CN(C)C(=O)c2cc(NC(=O)C3CCCCC3)ccc2OC[C@@H](C)N(C(=O)Nc2ccc(C(F)(F)F)cc2)C[C@H]1C	15.6% (inactive)
COCCNC(=O)C[C@H]1CC[C@H]2[C@H](COc3ccc(NC(=O)C4CCOCC4)cc3C(=O)N2C)O1	17.3% (inactive)
O=C(C[C@H]1CC[C@H]2[C@@H](COC[C@H](O)CN2C(=O)c2ccccc2F)O1)NCc1ccccc1	-22.2% (inactive)
COc1ccc(CN(C)C[C@H]2OCCCC[C@@H](C)Oc3ccc(NC(=O)Nc4cccc5ccccc45)cc3C(=O)N([C@H](C)CO)C[C@@H]2C)cc1	67.6% (inactive)
C[C@H]1CN([C@@H](C)CO)C(=O)c2cc(NC(=O)Nc3ccc4c(c3)OCO4)ccc2O[C@@H]1CN(C)Cc1ccc(Oc2ccccc2)cc1	119% (active)
CO[C@@H]1CC[C@H]2CCOc3c(C#N)cccc3C(=O)N(C)C[C@@H](OC)[C@H](C)C(=O)N(C)C[C@@H]1O2	20.8% (inactive)
C[C@@H]1CCCCO[C@H](CN(C)C(=O)CCC(F)(F)F)[C@H](C)CN([C@H](C)CO)C(=O)c2cc(NS(C)(=O)=O)ccc2O1	107% (active)
Cc1ccccc1-c1ccc([C@@H]2[C@H](CO)N3CCCCN(S(=O)(=O)c4ccc(F)cc4)C[C@@H]23)cc1	112% (active)
C[C@@H]1CN([C@H](C)CO)C(=O)c2cc(NS(=O)(=O)c3ccc(Cl)cc3)ccc2O[C@@H](C)CCCCO[C@H]1CN(C)Cc1ccccc1	112% (active)
COc1ccccc1-c1ccc([C@@H]2[C@@H](CO)N3CCCCN(C(=O)c4ccncc4)C[C@@H]23)cc1	52.8% (inactive)
C[C@@H]1CN([C@@H](C)CO)S(=O)(=O)c2ccc(/C=C/c3ccccc3)cc2O[C@H]1CN(C)Cc1ccccc1	107% (active)
CCCN(C)C[C@H]1Oc2cc(C#CC3CCCC3)ccc2S(=O)(=O)N([C@H](C)CO)C[C@@H]1C	98.6% (active)
C[C@@H]1CN([C@@H](C)CO)C(=O)c2cccc(NC(=O)Nc3cccc4ccccc34)c2O[C@H]1CN(C)S(=O)(=O)c1ccccc1	41.2% (inactive)
COc1ccc(-c2ccc3c(c2)O[C@@H](CN(C)CC2CCOCC2)[C@@H](C)CN([C@@H](C)CO)S3(=O)=O)cc1	40.6% (inactive)
C[C@@H]1CN([C@@H](C)CO)C(=O)c2cc(NC(=O)CCCN(C)C)ccc2O[C@@H](C)CCCCO[C@@H]1CN(C)S(=O)(=O)c1ccc(Cl)cc1	25.4% (inactive)
CO[C@@H](CN(C)S(=O)(=O)c1cccc(Cl)c1)[C@H](C)CN([C@H](C)CO)S(=O)(=O)c1cccc(Cl)c1	71.5% (inactive)
C/C=C/c1ccc([C@H]2[C@@H](CNC(C)C)N(c3nc(CC)cs3)[C@H]2CO)cc1	100% (active)
O=C(C[C@@H]1C[C@H]2c3cc(NC(=O)Nc4ccccc4)ccc3O[C@H]2[C@@H](CO)O1)NCc1cccnc1	-4.79% (inactive)

Structure (SMILES)	inhibition
O=C(O)C[C@H]1C[C@@H]2c3cc(NC(=O)Nc4ccc(C(F)(F)F)cc4)ccc3O[C@@H]2[C@@H](CO)O1	-33% (inactive)
C/C=C/c1ccc([C@H]2[C@@H](CO)N3CCCCN(C(=O)c4ccc(F)cc4)C[C@@H]23)cc1	90.9% (inactive)
COc1cccc(-c2ccc3n(c2=O)C[C@H]2[C@H](CO)[C@@H](C(=O)N4CCCCC4)N(C)[C@@H]32)c1	13.1% (inactive)
CS(=O)(=O)N1[C@H](C(=O)NCc2ccncc2)[C@@H](CO)[C@@H]2Cn3c(ccc(C4=CCCCC4)c3=O)[C@@H]21	58.6% (inactive)
Cc1ccc(S(=O)(=O)N2C[C@@H](O)COC[C@@H]3O[C@H](CC(=O)NCc4ccc(Cl)c(Cl)c4)CC[C@H]32)cc1	97.5% (active)
CO[C@@H]1CC[C@@H]2CCOc3ccc(C#N)cc3C(=O)N(C)C[C@@H](C)C(=O)N(C)C[C@@H]1O2	9.86% (inactive)
C[C@H]1CCCCO[C@@H](CN(C)C(=O)Cc2ccccc2)[C@@H](C)CN([C@@H](C)CO)C(=O)c2cc(NC(=O)c3ccccc3)ccc2O1	33.7% (inactive)
COc1ccccc1C#Cc1cnc2c(c1)C(=O)N([C@@H](C)CO)C[C@@H](C)[C@H](CN(C)C(=O)CN(C)C)O2	36.2% (inactive)
CC(=O)N(C)C[C@@H]1Oc2cc(-c3cccnc3)ccc2S(=O)(=O)N([C@H](C)CO)C[C@H]1C	-140% (inactive)
O=C(C1CCC1)N1CC[C@H]2[C@H](CO)Nc3ccc(-c4cccc(F)c4)cc3[C@H]21	92.4% (inactive)
O=C(CN1CCOCC1)NCC[C@H]1CC[C@@H](NC(=O)Nc2ccc(Cl)cc2)[C@@H](CO)O1	46.9% (inactive)
COc1cccc(S(=O)(=O)N2C[C@@H](O)COC[C@H]3O[C@H](CC(=O)N4CCCCC4)CC[C@@H]32)c1	25.3% (inactive)
CCCNC(=O)N(C)C[C@H]1Oc2ncc(C#CC(C)C)cc2C(=O)N([C@@H](C)CO)C[C@@H]1C	53.3% (inactive)
Cc1noc(C)c1S(=O)(=O)Nc1ccc2c(c1)C(=O)N([C@@H](C)CO)C[C@H](C)[C@@H](CN(C)C(=O)Nc1cccc3ccccc13)OCCCC[C@H](C)O2	104% (active)
O=C(C[C@H]1CC[C@H](NC(=O)c2ccc3c(c2)OCO3)[C@H](CO)O1)NCc1ccc(Oc2ccccc2)cc1	-47.4% (inactive)
C[C@@H]1CN([C@H](C)CO)C(=O)c2cccc(NC(=O)c3cnccn3)c2O[C@@H]1CN(C)Cc1ccc(C(=O)Nc2ccccc2N)cc1	109% (active)
Cc1ccc(S(=O)(=O)Nc2ccc3c(c2)C(=O)N(C)[C@@H]2CC[C@@H](CC(=O)O)O[C@H]2CO3)cc1	33.9% (inactive)
C[C@@H]1CCCCO[C@@H](CN(C)C(=O)Nc2ccc(F)cc2)[C@H](C)CN([C@@H](C)CO)C(=O)c2cc(NS(C)(=O)=O)ccc2O1	23.8% (inactive)
CCCNC(=O)Nc1ccc2c(c1)OC[C@@H](C)N(C(=O)c1ccccc1F)C[C@H](C)[C@@H](OC)CN(C)C2=O	52.3% (inactive)
CC=Cc1ccc2n(c1=O)C[C@@H]1[C@@H](CO)[C@H](C(=O)NCC(F)(F)F)N(CCc3ccccc3)[C@H]21 (mixture of isomers)	47.7% (inactive)

Structure (SMILES)	inhibition
C[C@@H]1CCCCO[C@H](CN(C)S(=O)(=O)c2ccc(Cl)cc2)[C@H](C)CN([C@H](C)CO)C(=O)c2cc(NC(=O)NC3CCCCC3)ccc2O1	92.2% (inactive)
C[C@@H]1CN([C@@H](C)CO)S(=O)(=O)c2ccc(C3=CCCCC3)cc2O[C@@H]1CN(C)Cc1cccc(C(=O)O)c1	24% (inactive)
CC(C)C#Cc1ccc([C@@H]2[C@@H](CO)N3CCCCN(C(=O)c4ccc5c(c4)OCO5)C[C@H]23)cc1	67.5% (inactive)
C[C@@H]1CCCCO[C@H](CN(C)C(=O)NC2CCCCC2)[C@H](C)CN([C@@H](C)CO)C(=O)c2cc(NC(=O)Nc3ccc(F)cc3)ccc2O1	93.1% (inactive)
CNC(=O)C[C@H]1CC[C@@H]2[C@H](COc3ccc(NC(=O)Nc4cccc(F)c4)cc3C(=O)N2C)O1	14.8% (inactive)
COCC(=O)N1C[C@@H](C)[C@H](OC)CN(C)C(=O)c2cc(NC(=O)c3cc(C)on3)ccc2OC[C@@H]1C	60.6% (inactive)
C[C@H](CO)N1C[C@H](C)[C@@H](CN(C)S(=O)(=O)c2cccs2)OCc2ccccc2-c2ccccc2C1=O	24.1% (inactive)
C/C=C/c1cnc2c(c1)C(=O)N([C@H](C)CO)C[C@H](C)[C@@H](CN(C)C(=O)Nc1ccc(C(F)(F)F)cc1)O2	108% (inactive)
O=C(C[C@@H]1C[C@H]2c3cc(NC(=O)C4CCOCC4)ccc3O[C@H]2[C@H](CO)O1)NCc1ccc2c(c1)OCO2	40.2% (inactive)
CN1C(=O)c2cc(NS(C)(=O)=O)ccc2OC[C@@H]2O[C@@H](CC(=O)NCc3ccc(-c4ccccc4)cc3)CC[C@H]21	6.8% (inactive)
CC(=O)N1[C@@H](CO)[C@H](c2ccccc2)[C@@H]1CN(C(=O)c1ccccc1)C(C)C	26.7% (inactive)
Cc1ccc(S(=O)(=O)Nc2ccc3c(c2)C(=O)N([C@H](C)CO)C[C@@H](C)[C@@H](CN(C)C(=O)CCC(F)(F)F)OCCCC[C@@H](C)O3)cc1	47.6% (inactive)
C[C@@H]1CN([C@H](C)CO)S(=O)(=O)c2ccc(-c3ccccc3)cc2O[C@@H]1CN(C)C(=O)C1CC1	84.2% (inactive)
CCCNC(=O)C[C@@H]1CC[C@@H]2[C@H](COC[C@H](O)CN2C(=O)c2cc(Cl)cc(Cl)c2)O1	3.7% (inactive)
C[C@@H]1CCCCO[C@H](CN(C)S(=O)(=O)c2ccc(Cl)cc2)[C@@H](C)CN([C@H](C)CO)C(=O)c2cc(NC(=O)Nc3ccc4c(c3)OCO4)ccc2O1	82.9% (inactive)
CCC(=O)Nc1ccc2c(c1)OC[C@H](C)N(Cc1ccccc1OC)C[C@@H](C)[C@@H](OC)CN(C)C2=O	32.5% (inactive)
O=C(C[C@H]1CC[C@H]2[C@@H](COC[C@H](O)CN2Cc2ccncc2)O1)NCC1CC1	8.17% (inactive)
C[C@H]1CN([C@@H](C)CO)C(=O)c2cc(C#Cc3ccccc3F)cnc2O[C@@H]1CN(C)C(=O)C1CC1	-11.1% (inactive)
COCC(=O)N(C)C[C@@H]1Oc2cc(C#CC3CC3)ccc2S(=O)(=O)N([C@H](C)CO)C[C@H]1C	-43% (inactive)
